Only some compounds are listed: those with a hit (about 4.3% of all), similar ones and a draw of the others.
CHOP inh: inhibitors of CHOP promoter induction, primary screen, cell-based, unfolded protein response, luciferase reporter | CHO-K1 CHOP-promoter luciferase, tunicamycin-induced, 15-18 h | inhibition, % at 10 µM | hit rate 3.8% among 220,000 | AID 2732, 2010;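 active = compounds that reduced the stress-induced luciferase reporter signal by more than about 70% of percent inhibition, limit read from the data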;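 note: 0% = tunicamycin plus vehicle and 100% = wells without tunicamycin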
Peg3 prom inh-1: Peg3 promoter-driven luciferase inhibitors, primary screen, cell-based, HeLa, luciferase luminescence; inhibition, % at 20 µM; HeLa PEG-Prom luciferase reporter, overnight; AID 588405, 2011; hit rate 1.7% among 360,000;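 active = inhibition of at least 50% at 20 µM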
KKLEB cytotox: cytotoxicity in KKLEB CF airway cells, primary screen, cytotoxicity control for CF NF-kB inhibitor project, cell-based, uHTS, fluorescence assay plates. KKLEB CF airway cells viability, ATPlite luminescence, overnight; stronger effect = lower value; cells stimulated with P. aeruginosa culture filtrate. activity change (cytotoxicity), % at 5 µM. hit rate 0.36% among 360,000;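 active = corrected activity change at or below -50% at 5 µM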
HIF-2a inh: HIF-2a reporter inhibitors, primary screen, luminescence, 786-0 RCC cells | 786-0 RCC cells HIF-2a reporter, luciferase luminescence, overnight | inhibition, % at 18.8 µM | hit rate 0.72% among 360,000;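 active = inhibition of the luminescence signal of 40% or more relative to plate controls, in a single-dose primary screen at 18.75 µM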
TRPM1 prom inh: inhibitors of MITF-dependent TRPM1 promoter reporter, primary screen, cell-based, SK-MEL-5, single point, luciferase | SK-MEL-5 TRPM1 promoter luciferase, 24 h | inhibition, % at 12.5 µM | hit rate 0.83% among 330,000 | AID 488899, 2010;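 active = mean inhibition across replicates of 60% or more, whatever share of single replicates reaches that level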
CF NFkB block: inhibitors of PAF-induced NF-kB signaling, primary screen, cell-based, GFP fluorescence, uHTS; hit rate 0.86% among 360,000; inhibition, % at 5 µM; KKLEB NF-kB-GFP reporter, GFP fluorescence overnight; AID 588850, 2011;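 active = at least 50% inhibition at 5 µM, scaled per plate between neutral and stimulator controls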;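 note: PAF is a Pseudomonas aeruginosa culture filtrate used as stimulus; plate controls were PAF-stimulated DMSO wells for no effect and unstimulated DMSO wells for full effect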
Peg3 prom inh-2: Peg3 promoter reporter inhibitors, retest, confirmation, cell-based, HeLa, luciferase reporter, single concentration; shares compounds with Peg3 prom inh-1; HeLa PEG-Prom luciferase reporter, luminescence, overnight; inhibition, % at 20 µM; hit rate 84% among 1,300; AID 602417, 2012;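 active = at 20 µM dose, 40% or more inhibition averaged across four replicates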
CF NFkB conf: inhibitors of PAF-induced NF-kB signaling, retest, confirmation, cell-based, GFP fluorescence, single concentration; shares compounds with CF NFkB block; KKLEB CF airway cells, overnight; inhibition, % at 5 µM; hit rate 64% among 1,300; AID 602472, 2012; in the data active = inhibition above about 40%;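 note: stimulus PAF is a Pseudomonas aeruginosa filtrate and not platelet activating factor; plate controls were DMSO wells with stimulus for no effect and unstimulated DMSO wells for full effect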
Mdm2 MdmX conf: retested Mdm2-MdmX interaction blockers, confirmation, cell-based, luminescence, single concentration, set 2 | SaOS-2 split-luciferase Mdm2/MdmX complementation | AID 504601, 2011 | shares compounds with HIF-2a inh | inhibition, % at 8 µM | hit rate 99% among 740;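 active = mean inhibition of the luminescence signal across two replicates at or above 26 percent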
HIF-2a conf: HIF-2a reporter inhibitor retest, confirmation, luminescence, 786-0 RCC cells; hit rate 56% among 1,800; inhibition, % at 18.8 µM; shares compounds with HIF-2a inh; HIF-2a luciferase reporter luminescence, overnight;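 active = mean inhibition across four replicates of at least 40 percent at the single tested concentration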
HIF-1a cs: HIF-1a luciferase reporter signal reduction – MiaPaCa-2 cells, single concentration, counter-screen for HIF-2a inhibitor project, confirmation; shares compounds with HIF-2a inh; MiaPaCa-2 HIF-1a luciferase reporter, desferoxamine, overnight; inhibition, % at 18.8 µM; hit rate 72% among 1,800;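 active = mean inhibition of the reporter signal across four replicates at the single tested dose of 50% or more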
* hit, by the source's call; nt = no result given.

SMILES	CHOP inh	Peg3 prom inh-1	KKLEB cytotox	HIF-2a inh	TRPM1 prom inh	CF NFkB block	Peg3 prom inh-2	HIF-2a conf	HIF-1a cs	others
C(=NNc1ccc2ccccc2n1)c1ccccn1	nt	76*	-52*	69*	nt	13	78*	81*	-12
N#Cc1c(N)nc(SCc2ccncc2)c(C#N)c1-c1cccs1	50	54*	-4	45*	8	4	70*	29	61*
CC(C)(C)C(=O)Nc1cc2nn(-c3ccccc3)nc2cc1Cl	80*	62*	-94*	75*	85*	3	86*	91*	95*
CN(CCC#N)C(=O)COC(=O)c1ccccc1C(=O)c1ccc(Cl)c([N+](=O)[O-])c1	-193	95*	-28	43*	66*	76*	33	0	68*	CF NFkB conf=97*
COc1ccc(S(=O)(=O)Nc2ccccc2)cc1	nt	27	-2	10	5	3	nt	nt	nt
CCC(C)(C)c1ccc(Oc2cccc(C(=O)O)c2)cc1	-11	-209	-5	25	-35	-12	nt	nt	nt
CC1(C)N=C(SCC(=O)Nc2ccccc2)C(c2ccc(Cl)cc2)=N1	4	18	-11	38	-5	10	nt	nt	nt
COc1cccc(-n2cnc3scc(-c4cccs4)c3c2=O)c1	9	14	-18	18	5	24	nt	nt	nt
Cc1cc(C(=O)Nc2cccc(C(=O)O)c2)oc1C	75*	82*	-3	81*	87*	6	52*	78*	-15
O=C(Nc1nc2ccc(F)cc2s1)c1cccc(S(=O)(=O)N2CCc3ccccc32)c1	27	-62	11	-96	-4	-7	nt	nt	nt
CCC(=O)NCc1cc(-c2nn(C)c(=O)c3ccccc23)ccc1C	6	7	-5	6	0	-20	nt	nt	nt
COc1cccc(OC)c1C(=O)Nc1ccncc1	nt	-6	-5	9	0	-22	nt	nt	nt
CC(=O)N1CCCC(c2cc(C(=O)Nc3ccccc3)no2)C1 (stereo not given)	nt	65*	-8	72*	nt	-26	73*	82*	60*
CCCN(CC(=O)Nc1ccccc1C)C(=O)CCl	-69	64*	-12	39	63*	12	46*	nt	nt	Mdm2 MdmX conf=95*
CS(=O)(=O)c1ccc(-c2cn3cc(C(=O)O)ccc3n2)cc1	23	65*	-7	48*	39	-13	44*	46*	-20
Cc1ccc(C(=O)N/C(=C\c2cn(C)c3ccccc23)C(=O)NCCN2CCOCC2)cc1	nt	2	0	19	8	7	nt	nt	nt
c1cc2c(cc1C1=NNC(=NC3CC3)SC1)OCCO2	98*	93*	-32	86*	95*	-3	91*	94*	97*	Mdm2 MdmX conf=95*
COc1ccc(Cn2c(/C=C/c3ccccc3)nc3ccccc32)cc1	47	-235	-38	-237	-82	3	nt	nt	nt
COC(=O)Cc1[nH]n(-c2nc3ccccc3s2)c(=O)c1C(C)=Nc1ccc(C)cc1	107*	91*	8	87*	97*	4	94*	92*	102*
CCCn1c(C)cc(C(=O)CN2C(=O)c3ccccc3S2(=O)=O)c1C	nt	89*	6	91*	nt	-1	87*	95*	95*
C=C1CC(COc2ccc3c(C)c(Cl)c(=O)oc3c2)(c2ccccc2)OC1=O (stereo not given)	nt	98*	-71*	85*	101*	91*	98*	71*	105*
Cc1nn(C(C)(C)C)c(C)c1/C=N/OC(=O)Nc1ccc(Cl)c(Cl)c1	65	106*	-8	94*	53	8	97*	98*	100*
Cc1cnc(NC(=O)c2ccc3c(c2)OCCO3)s1	nt	87*	-58*	77*	82*	11	81*	90*	80*
CC(=O)c1c(NCCc2ccccc2)nc(=S)n(-c2ccccc2)c1C	10	101*	13	92*	6	-16	99*	-11	20
O=S(=O)(Nc1cccc2cccnc12)c1ccccc1	nt	103*	-4	58*	90*	78*	99*	62*	-90	CF NFkB conf=109*;Mdm2 MdmX conf=102*
SMILES	CHOP inh	Peg3 prom inh-1	KKLEB cytotox	HIF-2a inh	TRPM1 prom inh	CF NFkB block	Peg3 prom inh-2	HIF-2a conf	HIF-1a cs	others
CC(OC(=O)CCC1CCCC1)C(=O)Nc1ccccc1[N+](=O)[O-] (stereo not given)	nt	0	6	10	-6	11	nt	nt	nt
COC(=O)c1ccc2nc(-c3cccc(Cl)c3)c(Cc3cccc(F)c3)n2c1	nt	nt	nt	-71	nt	nt	nt	nt	nt
Cc1cnc(CNC(=O)C2(C)CCCN2CC(C)C)cn1 (stereo not given)	nt	-2	0	-9	nt	0	nt	nt	nt
CC(C)OC(=O)c1ccc2ccc(-c3ccccc3)nc2c1	nt	-312	-22	-197	nt	-26	nt	nt	nt
Cc1cccc(C)c1NC(=O)c1nc(S(=O)(=O)Cc2ccccc2)ncc1Cl	nt	100*	-88*	77*	91*	95*	97*	69*	91*
Cc1ccc(C(=O)N/C(=C/c2ccc(-c3ccc(Br)cc3)o2)C(=O)NC2CCS(=O)(=O)C2)cc1 (stereo not given)	65	-4	1	0	-1	-35	nt	nt	nt
Cc1cc(C)c2sc(NNC(=O)c3ccc(S(=O)(=O)N4CCc5ccccc5C4)cc3)nc2c1	45	59*	-12	4	72*	12	76*	nt	nt	Mdm2 MdmX conf=87*
Cc1nc(N2CCCCCC2)c2ccccc2n1	nt	10	3	13	18	-16	nt	nt	nt
